An excerpt weighted towards active compounds, which were near 7.6% of everything screened.
NS3h inh CB: HCV NS3 helicase inhibitors, primary screen, biochemical, fluorescence polarization, ChemBridge library. NS3h Cy5-dT15 DNA binding. inhibition, % at 100 µM. 1.6% of 16,000 active. AID 687043, 2013;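 active = inhibition above the average over every tested compound plus 3 SD, cut at about 40% in these data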
Cy5 interf NS3h: Cy5 fluorescence quenchers or enhancers, artefact control for HCV NS3 helicase inhibitor project, biochemical, ChemBridge library, Cy5 readout; Cy5-dT15 DNA with NS3h, fluorescence interference; actives lie on both sides; signal over control mean, under 1 quenches; 6% of 16,000 active; fluorescence interference ratio at 100 µM;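 active = compound fluorescence over control fluorescence at most 0.8, a quencher, or at least a set upper limit, an enhancer; inactive = ratio between 0.8 and the set upper limit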
* = called active by the depositor.

SMILES | NS3h inh CB | Cy5 interf NS3h
CCOC(=O)c1c(C)[nH]c(C=C2C(=O)C=Cc3ccccc32)c1O | -8 | 0.43*
Cc1ccc(OC(=O)C23CC4CC(CC(C4)C2)C3)c(C)n1 | -2 | 0.83
COc1cc2c(cc1OC)C(C)N(C(=O)C1(c3ccccc3)CCCC1)CC2 (configuration not stated) | 1 | 0.94
COc1cc(OC)cc(C(=O)Nc2ccc(C)c(C)c2)c1 | 8 | 0.91
Cc1ccc(-c2cc(C(F)(F)F)n3ncc(C(=O)N4CCN(c5ccc(F)cc5)CC4)c3n2)cc1 | 10 | 0.61*
O=C(CN1CCCCC1)Nc1ccc(I)cc1 | 0 | 1.1
Cc1cc(Br)ccc1N1C(=O)/C(=C/c2cc(C)n(C)c2C)C(=O)NC1=S | -12 | 1.2*
CC(Nc1cc(N2CCN(C)CC2)ccc1[N+](=O)[O-])c1ccc(Br)cc1 (configuration not stated) | 19 | 0.9
O=C(Oc1ccc(Cl)c(Cl)c1)c1ccc([N+](=O)[O-])cc1 | 19 | 1.1
COc1cccc(/C=C2/C(=O)ON=C2c2ccccc2)c1OC | 3 | 0.83
CCOC(=O)Nc1cc([N+](=O)[O-])ccc1Cl | 19 | 0.98
O=c1[nH]c(=O)n(-c2cccc(C(F)(F)F)c2)c(O)c1C=C1C=CC=N1 | 27 | 0.97
Cn1c(O)c(N=NS(=O)(=O)c2ccccc2)c2ccccc21 | -5 | 1
COc1ccc(OC)c(/C=N\n2cnnc2)c1 | 4 | 1
O=C(Nc1cc(C(F)(F)F)ccc1Cl)C(c1ccccc1)c1ccccc1 | 25 | 0.77*
Nc1ccc(Oc2ccc(N)c(N)c2)cc1 | -10 | 0.19*
O=C(NC(=S)Nc1cccc(Cl)c1)c1ccco1 | -1 | 0.99
O=C1c2cccc3cccc(c23)C(=O)N1/N=C\c1ccc(O)cc1 | 7 | 1
Cc1cc(NC(=O)CCN2C(=O)/C(=C/c3ccc(F)cc3)SC2=S)no1 | -6 | 0.95
COc1cc(/C=N\N2C(=O)C3C4C=CC(C4)C3C2=O)cc(I)c1OC (configuration not stated) | 8 | 0.86
CCOc1ccc2ccc(OCC)c(/C=C3/SC(=S)NC3=O)c2c1 | -2 | 1
Cc1ccc(C(=O)COc2cc(OCC(=O)c3ccc(C)cc3)c3c(C)cc(=O)oc3c2)cc1 | 2 | 0.66*
COc1ccc(C2CC(=O)C3=C(C2)Nc2ccccc2NC3c2ccc(O)c([N+](=O)[O-])c2)cc1OC (configuration not stated) | 8 | 0.99
CCOc1ccccc1NC(=O)c1ccc(C)c([N+](=O)[O-])c1 | 18 | 0.75*
O=C1/C(=C\c2ccc([N+](=O)[O-])cc2)SC(=S)N1c1cccc(C(F)(F)F)c1 | -4 | 1.1
SMILES | NS3h inh CB | Cy5 interf NS3h
CC(=O)Nc1ccc(NS(=O)(=O)c2cc(Cl)ccc2Cl)cc1 | 1 | 0.99
CCOc1ccccc1NC(=O)c1c(Cl)cccc1Cl | 10 | 1
O=C1NC(=O)C(=Cc2ccc(OCc3cccc4ccccc34)cc2)C(=O)N1 | 3 | 0.93
CCCCOC(=O)c1cccc(NC(=O)C(C)Oc2ccc(OC)cc2)c1 (configuration not stated) | 14 | 0.95
Nc1ccc(Nc2nc(-c3ccc(Br)cc3)cs2)cc1 | 5 | 0.78*
COc1ccc(C2=C/C(=C/c3cccs3)C(=O)O2)cc1 | 27 | 1
Cc1ccc(C2CC(C(F)(F)F)n3nc(C(=O)Nc4ccc(F)cc4F)cc3N2)cc1 (configuration not stated) | 2 | 0.57*
O=C(NC1CCCCC1)C12CC3CCC(CC(C3)C1)C2 | 7 | 1.2*
O=[N+]([O-])c1ccc2c(c1)C1C=CCC1C(c1cccc(Cl)c1Cl)N2 (configuration not stated) | 7 | 0.97
CCOc1ccccc1N1C(=O)NC(=O)/C(=C/C=C/c2ccco2)C1=O | 43* | 1.2
COc1ccccc1C(=O)O/N=C1\CCCc2c1ccc(OC)c2[N+](=O)[O-] | 22 | 0.74*
CCOC(=O)C1=C(C)NC(C)=C(C(=O)OC)C1c1ccco1 (configuration not stated) | -3 | 0.91
O=C(COc1ccc2ccc(=O)oc2c1)c1ccc(-c2ccccc2)cc1 | 33 | 0.95
CC(C)(C)c1ccccc1OCC(O)CN1CCN(CCO)CC1 (configuration not stated) | -12 | 1
Cc1ccc(-c2ccc(/C=C3\SC(=S)NC3=O)o2)c([N+](=O)[O-])c1 | 20 | 0.89

Bioassay records deposited in PubChem by Milwaukee Institute for Drug Discovery.
